Molecules are shown by their SMILES. Records with an inconclusive call do not appear. Activity calls are given as the source filed them. The call rests on the fitted dose curve; in most records, active means well fitted cell-killing curve with a large enough effect; inconclusive means small, poorly fitted or top-dose-only effect, or effect the other way; inactive means no such curve, though single readings can be large or run the other way.
Potency means the concentration at half of the fitted maximal effect.

The test in a line: Quantitative High-Throughput drug screen in 47 multiple myeloma cell lines against the NCATS MIPE library collection: KMS26_JCRB cell viability assay (AID 1918975). Further: nearly all actives have a fitted effect of over 45% in size. The following applies: KMS26 myeloma cells viability, CellTiter-Glo ATP, 48 h; series mostly up to 45.8 µM. From the text:
PI: Beverly A. Mock Ph.D.
Laboratory of Cancer Biology and Genetics,
Center for Cancer Research, National Cancer Institute,
National Institute of Health, Bethesda, Maryland
Drug resistance and disease progression are common in multiple myeloma (MM) patients, underscoring the need for new therapeutic combinations. […] We hypothesized that effective combinations would reduce MYC expression and enhance p16 activity. […] These preclinical data identify potentially useful drug combinations for evaluation in drug-resistant MM and reveal potential mechanisms of combined drug sensitivity.
Described herein is the primary MIPE qHTS used to cherrypick compounds. Validated compounds were then further tested for potential synergistic activiy.
[1] Peat TJ, Gaikwad SM, Dubois W, Gyabaah-Kessie N, Zhang S, Gorjifard S, Phyo Z, Andres M, Hughitt VK, Simpson RM, Miller MA, Girvin AT, Taylor A, Williams D, D'Antonio N, Zhang Y, Rajagopalan A, Flietner E, Wilson K, Zhang X, Shinn P, Klumpp-Thomas C, McKnight C, Itkin Z, Chen L, Kazandijian D, Zhang J, Michalowski AM, Simmons JK, Keats J, Thomas CJ, Mock BA. Drug combinations identified by high-throughput screening promote cell cycle transition and upregulate Smad pathways in myeloma. Cancer Lett. 2023 Aug 1;568:216284. doi: 10.1016/j.canlet.2023.216284. Epub 2023 Jun 24. PMID: 37356470; PMCID: PMC10408729.
SEQUENCE No. (e.g., 1, 2, 3, etc.); […] (e.g., Cells, Incubation, Reagent, etc.); VALUE and DESCRIPTION.
1; Cells; 5 uL; white, solid bottom 1536-well Greiner assay plate.
2; Compounds; 23 nL; Kalypsis pin tool (Wako USA) equipped with a 1536-well pin head to transfer to the assay plates.
3; Incubation; 48 hours; 37C incubation.
4; Reagent;5uL; CellTiter Glo (Promega).
5; Detector; 425V; Luminescence; Viewlux PerkinElmer.
NOTES (numbers refer to Sequence numbers above)
1. The cell-based screening methods employed in this study were like those previously published. Briefly, the corresponding myeloma cell lines were screened in 1,536-well plates with 500 cells, 5-uL per well for inhibition of cell viability (assessed by measuring ATP levels with CellTiterGlo).
2. NCATS MIPE 4.0 library of approved and investigational drugs were added using the Kalypsis pin tool. Wells treated with DMSO only for 100% viability and media only wells for 0% viability were used as controls.
3. The assay plates were covered and incubated for 48 hours in a 37C, 5% CO2 incubator with controlled humidity.
4. After 48 hours, CellTilter-GloTM luminescent substrate mix (Promega) reagent was added to the assay plate and plates we incubated for 5 min at room temperature.
5. Signal was measured as median relative luminescence units on a ViewLux (PerkinElmer) multiplate reader.
[1] Heske CM, Davis MI, Baumgart JT, Wilson K, Gormally MV, Chen L, Zhang X, Ceribelli M, Duveau DY, Guha R, Ferrer M, Arnaldez FI, Ji J, Tran HL, Zhang Y, Mendoza A, Helman LJ, Thomas CJ. Matrix Screen Identifies Synergistic Combination of PARP Inhibitors and Nicotinamide Phosphoribosyltransferase (NAMPT) Inhibitors in Ewing Sarcoma. Clin Cancer Res. 2017 Dec 1;23(23):7301-7311. doi: 10.1158/1078-0432.CCR-17-1121. Epub 2017 Sep 12. PMID: 28899971; PMCID: PMC6636827.
Turning to `Cn1cnc([N+](=O)[O-])c1Sc1ncnc2nc[nH]c12`, the Potency was 11.8 µM (active).

On to `O=c1[nH]c(-c2ccc(C(F)(F)F)cc2)nc2c1CSCC2`, for which the Potency is 3.72 µM (active).

For the compound `CN1CCN(CCCN2c3ccccc3Sc3ccc(C(F)(F)F)cc32)CC1`, the Potency entry is “inactive”.

As for `COc1cc2nccc(Oc3ccc(NC(=O)NC4CC4)c(Cl)c3)c2cc1C(N)=O`, the Potency is 23.5 µM (active).

`Cc1oncc1C(=O)Nc1ccc(C(F)(F)F)cc1`: the Potency result was “inactive”.

With `Cc1cccc(-c2nn(C(=S)Nc3ccccc3)cc2-c2ccnc3ccccc23)n1`, the Potency was 6.62 µM (active).

With `Cc1cc([C@@H](C)Nc2ccccc2C(=O)O)c2nc(N3CCOCC3)cc(=O)n2c1`, the Potency was 27 µM (active).

With `Nc1ncnc2nc(-c3ccc(N4CCOCC4)nc3)cc(-c3cccc(Br)c3)c12`, the Potency entry is “inactive”.

As to `O=c1n(CCCN2CCN(c3cccc(Cl)c3)CC2)nc2ccccn12`, the Potency entry was “inactive”.

For `CCCC(CCC)C(=O)O`, the Potency entry was “inactive”.

As for `O=C1[C@H](Cc2ccc(O)cc2)N2C(=O)CCN(C(=O)NCc3ccccc3)[C@H]2CN1Cc1cccc2ccccc12`, the Potency was 7.43 µM (active).

As for `CCCS(=O)(=O)Nc1ccc(F)c(C(=O)c2c[nH]c3ncc(Cl)cc23)c1F`, the Potency result was “inactive”.

With `CC(C)(N)C(=O)N[C@H](COCc1ccccc1)C(=O)N1CCC2(CC1)CN(S(C)(=O)=O)c1ccccc12`, the Potency was 0.0264 µM (active).

Consider `COc1cccc2cc(-c3nc(C4CCC(C(=O)O)CC4)n4ncnc(N)c34)[nH]c12` (stereo not given), for which the Potency is 0.662 µM (active).

For the compound `CCOc1ccc(Cc2cc([C@@H]3O[C@H](CO)[C@@H](O)[C@H](O)[C@@H]3O)ccc2Cl)cc1`, the Potency result was “inactive”.

With `Cc1ccc(-n2nc(C(C)(C)C)cc2NC(=O)Nc2ccc(OCCN3CCOCC3)c3ccccc23)cc1`, the Potency is 26.4 µM (active).

Regarding `COc1nc(-c2ccc3c(c2)OCO3)n(-c2ccc(NC(=O)CSc3ccccc3)cc2)n1`, the Potency was 11.8 µM (active).

Take `COc1ccc(-c2ccc3c(N4CCOCC4)nc(N4C[C@@H](C)O[C@@H](C)C4)nc3n2)cc1CO`: the Potency is 2.96 µM (active).

Regarding `CNC[C@H](O)c1cccc(O)c1`, the Potency result is “inactive”.

`CC(C)C[C@H](NC(=O)[C@@H](O)[C@H](N)Cc1ccccc1)C(=O)O`: the Potency was 23.5 µM (active).

For `CC[C@H](Nc1ncnc2nc[nH]c12)c1nc2cccc(F)c2c(=O)n1-c1ccccc1`, the Potency is 13.2 µM (active).

`Cc1cc2c(C(C)C)c(O)c(O)c(C=O)c2c(O)c1-c1c(C)cc2c(C(C)C)c(O)c(O)c(C=O)c2c1O`: the Potency is 14.8 µM (active).

As to `COc1ccccc1-c1cccc(-c2c(O)c3cc(C#N)c(Cl)cc3[nH]c2=O)c1`, the Potency result was “inactive”.

For the compound `CCn1cc(C(=O)O)c(=O)c2cc(F)c(N3CCNC(C)C3)c(F)c21` (stereo not given), the Potency entry was “inactive”.

With `Cn1c(=O)c(F)c(Nc2ccc(I)cc2F)c2c(=O)n(C[C@@H](O)CO)cnc21`, the Potency entry is “inactive”.

Regarding `Cn1cnc2c(F)c(Nc3ccc(Br)cc3Cl)c(C(=O)NOCCO)cc21`, the Potency was 7.43 µM (active).

On to `CC(=O)Oc1ccccc1C(=O)O`, for which the Potency was 11.8 µM (active).

For `COc1ccc(-c2oc3cc(OC)ccc3c2C(=O)c2ccc(C#N)cc2)cc1`, the Potency entry is “inactive”.

As for `O=S(=O)(N=Cc1c(O)ccc2ccccc12)c1cccs1`, the Potency was 16.6 µM (active).

In the case of `CCOc1ccn(-c2ccc(F)cc2)c(=O)c1C(=O)Nc1ccc(Oc2ccnc(N)c2Cl)c(F)c1`, the Potency result is “inactive”.

`COc1c(Cl)cc2c([nH]c3cnccc32)c1NC(=O)c1cccnc1C`: the Potency was 13.2 µM (active).

Take `Cc1cnc(NC(=O)C2=C(O)c3ccccc3S(=O)(=O)N2C)s1`: the Potency result was “inactive”.

On to `c1ccc(-c2nn3c(c2-c2ccnc4cc(OCCN5CCOCC5)ccc24)CCC3)nc1`, for which the Potency result is “inactive”.

Consider `OC(CN1CCC(Cc2ccc(F)cc2)CC1)c1ccc(Cl)cc1` (stereo not given), for which the Potency entry was “inactive”.

Regarding `Nc1nc2[nH]cc(CCc3ccc(C(=O)N[C@@H](CCC(=O)O)C(=O)O)cc3)c2c(=O)[nH]1`, the Potency entry was “inactive”.

As to `O=C(O)[C@@H](c1ccc(OCc2ccc3ccccc3n2)cc1)C1CCCC1`, the Potency was 0.0012 µM (active).

As to `COc1ccc(-c2ccc3c(N4CCOC[C@H]4C)nc(N4CCOC[C@H]4C)nc3n2)cc1CO`, the Potency was 4.69 µM (active).

As for `Cc1cc(Nc2nc(N[C@@H](C)c3ncc(F)cn3)ncc2Cl)n[nH]1`, the Potency is 26.4 µM (active).

Take `Cc1[nH]c(=O)c(C#N)cc1-c1ccc2nccn2c1`: the Potency result is “inactive”.

In the case of `CC(C=CC1=C(C)CCCC1(C)C)=CC=CC(C)=CC(=O)O`, the Potency entry was “inactive”.

(Values after PubChem BioAssay (NCATS).)
